The entries come from a sample that favours the strongest signals as a whole.
Key:
Test in all cases: glycan array binding signal (z-score within array); higher = stronger binding
Details in all cases: glycan notation: IUPAC condensed, linker removed
[1] = target: Fuc(a1-2)Gal(b1-3)GlcNAc(b1-3)[Fuc(a1-2)Gal(b1-3)GlcNAc(b1-6)]GalNAc
How it was run: (§1)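 The binding signal is a Z-score computed within each array. Data were drawn from 3228 arrays in the Consortium for Functional Glycomics database, restricted to those with a known protein sequence. Scores were averaged over arrays of the same protein sequence at different concentrations or buffers, and over linkers, and negative values can be taken as non-binding.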

[2] = target: Fuc(a1-2)Gal(b1-4)[Fuc(a1-3)]GlcNAc(b1-3)Gal(b1-4)[Fuc(a1-3)]GlcNAc
How it was run: as §1

[3] = target: Fuc(a1-2)[Gal(a1-3)]Gal(b1-3)GlcNAc
How it was run: as §1

[4] = target: Fuc(a1-2)[Gal(a1-3)]Gal(b1-4)GlcNAc(b1-3)GalNAc
How it was run: as §1

Gal(a1-3)Gal(b1-4)Glc = target: Gal(a1-3)Gal(b1-4)Glc
How it was run: as §1

[5] = target: Gal(a1-3)Gal(b1-4)GlcNAc(b1-2)Man(a1-3)[Gal(a1-3)Gal(b1-4)GlcNAc(b1-2)Man(a1-6)]Man(b1-4)GlcNAc(b1-4)GlcNAc
How it was run: as §1

[6] = target: Gal(a1-4)Gal(b1-3)GlcNAc(b1-2)Man(a1-3)[Gal(a1-4)Gal(b1-3)GlcNAc(b1-2)Man(a1-6)]Man(b1-4)GlcNAc(b1-4)GlcNAc
How it was run: as §1

Gal(b1-2)Gal = target: Gal(b1-2)Gal
How it was run: as §1

[7] = target: Gal(b1-3)GalNAc(a1-3)[Fuc(a1-2)]Gal(b1-4)Glc
How it was run: as §1

[8] = target: Gal(b1-3)GalNAc(b1-3)Gal(a1-4)Gal(b1-4)Glc
How it was run: as §1

[9] = target: Gal(b1-3)GalNAc(b1-4)Gal(b1-4)Glc
How it was run: as §1

[10] = target: Gal(b1-3)GlcNAc(b1-3)Gal(b1-3)GlcNAc
How it was run: as §1

Gal(b1-3)GlcNAc6S = target: Gal(b1-3)GlcNAc6S
How it was run: as §1

[11] = target: Gal(b1-3)[Fuc(a1-4)]GlcNAc(b1-2)Man(a1-3)[Gal(b1-3)[Fuc(a1-4)]GlcNAc(b1-2)Man(a1-6)]Man(b1-4)GlcNAc(b1-4)[Fuc(a1-6)]GlcNAc
How it was run: as §1

[12] = target: Gal(b1-4)GlcNAc(b1-2)Man(a1-6)[GlcNAc(b1-2)Man(a1-3)]Man(b1-4)GlcNAc(b1-4)GlcNAc
How it was run: as §1

[13] = target: Gal(b1-4)GlcNAc(b1-2)[Gal(b1-4)GlcNAc(b1-4)]Man(a1-3)[GlcNAc(b1-4)][Gal(b1-4)GlcNAc(b1-2)Man(a1-6)]Man(b1-4)GlcNAc(b1-4)GlcNAc
How it was run: as §1

[14] = target: Gal(b1-4)GlcNAc(b1-3)Gal(b1-4)GlcNAc(b1-2)Man(a1-3)[Gal(b1-4)GlcNAc(b1-3)Gal(b1-4)GlcNAc(b1-2)Man(a1-6)]Man(b1-4)GlcNAc(b1-4)GlcNAc
How it was run: as §1

[15] = target: Gal(b1-4)GlcNAc(b1-3)Gal(b1-4)GlcNAc(b1-3)Gal(b1-4)GlcNAc(b1-2)Man(a1-3)[Gal(b1-4)GlcNAc(b1-3)Gal(b1-4)GlcNAc(b1-3)Gal(b1-4)GlcNAc(b1-2)Man(a1-6)]Man(b1-4)GlcNAc(b1-4)[Fuc(a1-6)]GlcNAc
How it was run: as §1

[16] = target: Gal(b1-4)GlcNAc(b1-3)Gal(b1-4)GlcNAc(b1-3)Gal(b1-4)GlcNAc(b1-3)Gal(b1-4)GlcNAc(b1-2)Man(a1-3)[Gal(b1-4)GlcNAc(b1-3)Gal(b1-4)GlcNAc(b1-3)Gal(b1-4)GlcNAc(b1-3)Gal(b1-4)GlcNAc(b1-2)Man(a1-6)]Man(b1-4)GlcNAc(b1-4)GlcNAc
How it was run: as §1

[17] = target: Gal(b1-4)GlcNAc(b1-3)Gal(b1-4)GlcNAc(b1-3)Gal(b1-4)GlcNAc(b1-3)Gal(b1-4)GlcNAc(b1-2)Man(a1-3)[Gal(b1-4)GlcNAc(b1-3)Gal(b1-4)GlcNAc(b1-3)Gal(b1-4)GlcNAc(b1-3)Gal(b1-4)GlcNAc(b1-2)Man(a1-6)]Man(b1-4)GlcNAc(b1-4)[Fuc(a1-6)]GlcNAc
How it was run: as §1

[18] = target: Gal(b1-4)GlcNAc(b1-3)Gal(b1-4)GlcNAc(b1-3)Gal(b1-4)GlcNAc(b1-3)Gal(b1-4)GlcNAc(b1-2)[Gal(b1-4)GlcNAc(b1-3)Gal(b1-4)GlcNAc(b1-3)Gal(b1-4)GlcNAc(b1-3)Gal(b1-4)GlcNAc(b1-6)]Man(a1-6)[Gal(b1-4)GlcNAc(b1-3)Gal(b1-4)GlcNAc(b1-3)Gal(b1-4)GlcNAc(b1-3)Gal(b1-4)GlcNAc(b1-2)Man(a1-3)]Man(b1-4)GlcNAc(b1-4)[Fuc(a1-6)]GlcNAc
How it was run: as §1

[19] = target: Gal(b1-4)GlcNAc(b1-3)Gal(b1-4)GlcNAc(b1-3)Gal(b1-4)GlcNAc(b1-3)Gal(b1-4)GlcNAc(b1-3)Gal(b1-4)GlcNAc(b1-2)Man(a1-3)[Gal(b1-4)GlcNAc(b1-3)Gal(b1-4)GlcNAc(b1-3)Gal(b1-4)GlcNAc(b1-3)Gal(b1-4)GlcNAc(b1-3)Gal(b1-4)GlcNAc(b1-2)Man(a1-6)]Man(b1-4)GlcNAc(b1-4)GlcNAc
How it was run: as §1

[20] = target: Gal(b1-4)GlcNAc(b1-3)Gal(b1-4)GlcNAc(b1-3)Gal(b1-4)GlcNAc(b1-3)Gal(b1-4)GlcNAc(b1-3)Gal(b1-4)GlcNAc(b1-2)Man(a1-3)[Gal(b1-4)GlcNAc(b1-3)Gal(b1-4)GlcNAc(b1-3)Gal(b1-4)GlcNAc(b1-3)Gal(b1-4)GlcNAc(b1-3)Gal(b1-4)GlcNAc(b1-2)Man(a1-6)]Man(b1-4)GlcNAc(b1-4)[Fuc(a1-6)]GlcNAc
How it was run: as §1

[21] = target: Gal(b1-4)GlcNAc(b1-3)Gal(b1-4)GlcNAc(b1-3)Gal(b1-4)GlcNAc(b1-3)Gal(b1-4)GlcNAc(b1-3)Gal(b1-4)GlcNAc(b1-2)[Gal(b1-4)GlcNAc(b1-3)Gal(b1-4)GlcNAc(b1-3)Gal(b1-4)GlcNAc(b1-3)Gal(b1-4)GlcNAc(b1-3)Gal(b1-4)GlcNAc(b1-6)]Man(a1-6)[Gal(b1-4)GlcNAc(b1-3)Gal(b1-4)GlcNAc(b1-3)Gal(b1-4)GlcNAc(b1-3)Gal(b1-4)GlcNAc(b1-3)Gal(b1-4)GlcNAc(b1-2)Man(a1-3)]Man(b1-4)GlcNAc(b1-4)[Fuc(a1-6)]GlcNAc
How it was run: as §1

B1: Epa9 (Candida glabrata), CAGL0A01386g (protein)
chain: MGSSHHHHHHSSGLVPRGSHMDITPFAHYPRPEGCSSPPNAVSVGLHMDLYNYPYLYVKNPRTGFTNDTDSDADGETDGDSAGGIEGRAGQCWNPEYQDPNFPRYGYKKYGSFGSSDHVNGKISWDHNEFKEGCKPIMARLPTAYNYPAKITFSNFTMVLSGYFKPKSTGLYKFEIHADDFILFNFGSKNAFECCNREESIDNFGPYVAYAMWPNEADQELEVYLFEDSYYPIRLFYNNRDYHSKFMVGFYPPNTEEITYDFDGYLYMLDDTGNECKDSIRYKTVCDD
**Q.** Which results are given for B1?
**A.** glycan array binding signal (z-score) [1]: -0.296; glycan array binding signal (z-score) [2]: -0.521; glycan array binding signal (z-score) [3]: -0.32; glycan array binding signal (z-score) [4]: -0.304; glycan array binding signal (z-score) (Gal(a1-3)Gal(b1-4)Glc): 0.746; glycan array binding signal (z-score) [5]: 4.07; glycan array binding signal (z-score) [6]: 4.05; glycan array binding signal (z-score) (Gal(b1-2)Gal): 0.38; glycan array binding signal (z-score) [7]: 1.58; glycan array binding signal (z-score) [8]: 1.98; glycan array binding signal (z-score) [9]: 4.13; glycan array binding signal (z-score) [10]: -0.11; glycan array binding signal (z-score) (Gal(b1-3)GlcNAc6S): -0.028; glycan array binding signal (z-score) [11]: -0.377; glycan array binding signal (z-score) [12]: 0.1; glycan array binding signal (z-score) [13]: 1.34; glycan array binding signal (z-score) [14]: 1.3; glycan array binding signal (z-score) [15]: 3.45; glycan array binding signal (z-score) [16]: 4.82; glycan array binding signal (z-score) [17]: 4.74; glycan array binding signal (z-score) [18]: 5.31; glycan array binding signal (z-score) [19]: 5.73; glycan array binding signal (z-score) [20]: 5.38; glycan array binding signal (z-score) [21]: 6.29

— the supplement of paper PMC8728848
